{"source": "PubChem BioAssay AID1347432", "about": "(National Center for Advancing Translational Sciences (NCATS), 2020)", "note": "Active and inactive are the calls of the source. A call without a number means that no potency is given here. The call rests on the fitted dose curve; in most records, active means well fitted curve in the direction sought with a large enough effect; inactive means no such curve, though single readings can be large or run the other way."}
{"molecular_target": "Uracil-DNA glycosylase (Escherichia coli (strain K12)) (UniProt P12295)", "assay": "Confirmatory (Round 2) qHTS assay for inhibitors of Activation Induced Cytidine Deaminase (AID): UDG counterscreen signal", "conditions": "FRET fluorescence, 4 h; series mostly up to 78.4 µM", "from_the_text": "Assay Provider (PI) Patricia Gearhart Ph.D. National Institute on Aging National Institute of Health (NIH), Bethesda, MD Assay Provider (PI) Rahul Kohli Ph.D. Perelman School of Medicine University of Pennsylvania, Philadelphia, PA Activation-Induced Deaminase (AID) is a cytosine deaminase which converts cytosine into uracil within stretches of ssDNA. The presence of uracil in DNA initiates a cascade of mutagenic DNA repair to introduce point mutations and DNA double strand breaks. Specific targeting of AID to the immunoglobulin heavy chain loci (Igh) promotes mutagenesis in the antibody variable region for somatic hypermutation (SHM) or switch regions leading to class switch recombination (CSR). However, AID also plays a role in accumulating unnecessary mutations across the genome. Mis-targeting of AID results in the initiation of tumor development and leads to greater drug resistance among cancer cells when continually expressed. To identify an AID inhibitor, a small molecule library will be screened in collaboration with NCATS core facility at NIH. To confirm biological function, inhibitors will be examined in an in vitro murine B-cell activation assay and subsequent secondary validation screens. Top molecules will be further screened to identify inhibitory efficacy against a wild type primary splenocytes assay. Using these approaches, we hope to identify a small molecule with great efficacy and low toxicity for use as a molecular probe to further characterize AID's intricacies, or even as a therapeutic. A FRET based analysis of cytosine deamination, was developed to identify potential inhibitors of AID catalytic activity. This screen has two signal output, Read 1 evaluates the AID inhibition response. The second readout (Read 2) evaluates UDG response and is uses as a counterscreen to exclude false positive inhibitors. Inhibition in AID and inactivity in the UDG signal is the desired outcome for this assay.\nPROTOCOL TABLE SEQUENCE No. (e.g., 1, 2, 3, etc.); PARAMETER (e.g., Cells, Incubation, Reagent, etc.); VALUE; DESCRIPTION 1a; Reagent; 3 uL; [4/3x] 1 uM AID/2.67 U/mL UDG 1b; Reagent; 3 uL; 2 U/mL UDG 1c; Reagent; 3 uL; 1 uM AID 2a; Compound; 46 nL; Follow-up plates (0.64 uM - 10 mM) 2b; Control; 46 nL; ATA ([…] - 10 mM) 3; Time; 10 min; incubation at room temperature 4; Reagents; 1 uL; [4x] 250 nM DJC20 / 250 nM DJC23 [Substrate] 5; Time; 4 hr; incubation at room temperature 6; Reagent; 4 uL; [2x] 250 mM NaOH 7; Time; 15 sec; centrifuge at 1000 rpm 8; Time; 30 min; incubation at room temperature 9a; Detection; fluorescence (Read 1: AID); EnVision (PerkinElmer) plate reader, 540 excitation and 590 emission filters 9b; Detection; fluorescence (Read 2: UDG); EnVision (PerkinElmer) plate reader, 560 excitation and 665 emission filters NOTES (numbers refer to sequence above) 1a; Reagents were dispensed in a medium-binding black solid-bottom Greiner plates (789176F) using a BioRptr liquid dispenser. Dispense 3 uL of [4/3x] 1 uM AID (provided by Kohli lab) and [4/3x] 2 U/mL UDG (NEB M0280L) into columns 1, 2, 5 to 48. 1b; Dispense 3 uL of [4/3x] 2 U/mL UDG into column 3. 1c; Dispense 3 uL of [4/3x] 1 uM AID into column 4. 2a; Compound (7-points [uM]: 0.64; 3.2; 16; 80; 400; 2,000; 10,000; […]) double pin-transferred (Dip Factor = 2) using the Kalypsys (Wako USA) pintool equipped with a 1536 pinhead for a final concentration range of 7.32 nM - 114 uM. 2b; 10 mM Aurintricarboxylic Acid (Sigma A1895) (ATA, 8-point, n = 2, 1:2.5 dilution in column 2) double pin-transferred (Dip Factor = 2) using the Kalypsys (Wako USA) pintool equipped with a 1536 pinhead for a [final] range of 186 nM - 114 uM. 3; Room temperature incubation. 4; Dispense 1 uL of substrate mixture from the Kohli lab [4x] […] DJC20 and [4x] 250 nM DJC23 into columns 1 to 48 . 5; Room temperature incubation. 6; Dispense 4 uL of substrate mixture [2x] 250 mM NaOH into columns 1 to 48. 7; Centrifugation step to remove bubbles. […]"}
{"smiles": "O=c1cc2nc(-c3ccccc3)nc(SCCCc3ccncc3)n2[nH]1", "Potency": "inactive"}
{"smiles": "O=C(O)C1=CC(=C(c2ccc(O)c(C(=O)O)c2)c2ccc(O)c(C(=O)O)c2)C=CC1=O", "Potency": "31.6 µM (active)"}
{"smiles": "O=c1cc2nc(-c3ccccc3)nc(SCCN3CCC(F)(F)CC3)n2[nH]1", "Potency": "inactive"}
{"smiles": "Cn1ccnc1CCSc1nc(-c2ccccc2)nc2cc(=O)[nH]n12", "Potency": "inactive"}
{"smiles": "CN1CCN(CCCSc2nc(-c3ccccc3)nc3cc(=O)[nH]n23)CC1", "Potency": "inactive"}
{"smiles": "O=c1cc2nc(-c3ccccc3)nc(SCCCn3ccnc3)n2[nH]1", "Potency": "inactive"}
{"smiles": "CC(C)c1ccc2c(c1)c(SC(C)(C)C)c(CC(C)(C)C(=O)O)n2Cc1ccc(Cl)cc1", "Potency": "inactive"}
{"smiles": "Cc1noc(C)c1CCSc1nc(-c2ccccc2)nc2cc(=O)[nH]n12", "Potency": "inactive"}
{"smiles": "COc1ccccc1OCCSc1nc(-c2ccc(C(C)(C)C)cc2)nc2cc(=O)[nH]n12", "Potency": "inactive"}
{"smiles": "O=c1cc2nc(-c3ccccc3)nc(SCCOCCOc3ccccc3)n2[nH]1", "Potency": "inactive"}
